{"source": "PubChem BioAssay AID720579", "about": "(National Center for Advancing Translational Sciences (NCATS), 2013)", "note": "Out of some 310,000 compounds screened, about 1,900 (0.61%) were called active. Not shown: some 8% with an inconclusive outcome. This is one part of a sample in which actives are shown more often than they occur. A number with no mark means an inactive call. Calls come from the whole dose curve; tested in A549 cells."}
{"test": "qHTS for Stage-Specific Inhibitors of Vaccinia Orthopoxvirus: mCherry Reporter Primary qHTS; note: nearly all actives have a fitted effect of over 35% in size; note: potency is the fitted concentration of half-maximal effect; for activity change, negative = inhibition: % is set by controls: 0 for no effect and ±100 for the full control effect", "conditions": "Vaccinia virus mCherry reporter infection, fluorescence; series mostly up to 36.5 µM; activity change, negative = inhibition: at the top concentration"}
{"compound": "O=C(CCCCCNC(=O)c1ccccc1)N/N=C/c1ccccc1", "activity change, negative = inhibition": "-8.18%"}
{"compound": "Cc1sc(NC(=O)C2=COCCO2)c(C#N)c1C", "outcome": "inactive"}
{"compound": "COc1cccc(NC(=O)C2(C)CCN2C(=O)CCC2CCCC2)c1", "note": "(stereo not drawn)", "outcome": "inactive"}
{"compound": "N=C1c2ccccc2-c2ccccc21", "activity change, negative = inhibition": "-6.02%"}
{"compound": "C/C(=N\\NC(=O)Cc1ccc(Br)cc1)c1cccnc1", "outcome": "inactive"}
{"compound": "CCCNC(=O)C1(C)CCCN(C(=O)c2oc3ccccc3c2C)C1", "note": "(stereo not drawn)", "activity change, negative = inhibition": "3.6%"}
{"compound": "CSc1ccc(CN2CCC2(C)C(=O)Nc2ccc(C)c(O)c2)cc1", "note": "(stereo not drawn)", "Potency": "inactive"}
{"compound": "CC1(C(=O)NCC2CCOCC2)Cc2c(-c3cccc(C(N)=O)c3)ccnc2O1", "note": "(stereo not drawn)", "activity change, negative = inhibition": "5.59%"}
{"compound": "CN(C)c1ccc(C=Nc2ccc(/C=C/c3ccnc4ccccc34)cc2)cc1", "activity change, negative = inhibition": "25.4%"}
{"compound": "O=C(NNC(=O)c1ccccc1O)c1ccccc1O", "Potency": "15.8 µM (active)"}
{"compound": "COC(=O)c1ccc(NC(=O)CSc2nnc(CNc3ccc(OC)cc3)n2C)cc1", "activity change, negative = inhibition": "-12.7% [at 1.46 µM]"}
{"compound": "CC1(C(=O)NS(=O)(=O)c2ccccc2)CCN1C(=O)C/C=C/c1ccccc1", "note": "(stereo not drawn)", "outcome": "inactive"}
{"compound": "CC(O)(c1cccc(F)c1)c1nc(-c2ccc3c(c2)OCO3)cs1", "note": "(stereo not drawn)", "activity change, negative = inhibition": "6.58%"}
{"compound": "OC[C@@H]1CN(Cc2ccncc2)C[C@H](n2cnc3c(N4CCN(c5ccccc5)CC4)ncnc32)O1", "Potency": "11.2 µM (active)"}
{"compound": "CC1(C(=O)O)CCCN(C(=O)/C=C/c2ccccc2)C1", "note": "(stereo not drawn)", "activity change, negative = inhibition": "6.42%"}
{"compound": "Cc1ccccc1-c1nc(NC(C)C)nc2cc(-c3ccccc3)sc12", "outcome": "inactive"}
{"compound": "CC(=O)Nc1ccc(C=CC(=O)c2ccc([N+](=O)[O-])cc2)cc1", "activity change, negative = inhibition": "-0.232%"}
{"compound": "C/C(=N\\NC(=O)Cc1ccc(Cl)cc1)c1ccccn1", "Potency": "5.01 µM (active)"}
{"compound": "O=C(NC1=CC(=O)c2ccccc2C1=O)c1ccccc1", "Potency": "7.94 µM (active)"}
{"compound": "COc1cc(CNc2ncnc3c2ncn3[C@H]2CN(Cc3cccs3)C[C@@H](CO)O2)cc(OC)c1OC", "outcome": "inactive"}
{"compound": "Cc1ccc(S(=O)(=O)N2CC3C(=O)C[C@@H](c4ccccc4Cl)N(S(=O)(=O)c4ccc(C)cc4)C3CC2c2ccccc2)cc1", "note": "(stereo partly drawn)", "activity change, negative = inhibition": "-0.55%"}
{"compound": "COc1cccc(-c2nc(Nc3ccncc3)c3ccccc3n2)c1", "activity change, negative = inhibition": "11.8%"}
{"compound": "COc1ccc(CC(=O)NC(C)CCc2ccccc2)cc1", "note": "(stereo not drawn)", "activity change, negative = inhibition": "2.27%"}
{"compound": "CN(Cc1cccc2ncccc12)C(=O)c1cnn(-c2nccc(-c3ccccc3F)n2)c1C1CC1", "Potency": "5.62 µM (active)"}
{"compound": "COc1c(O)ccc2c1CN1CCc3cc4c(cc3C1C2)OCO4", "note": "(stereo not drawn)", "Potency": "11.2 µM (active)"}
{"compound": "CCc1nc2ccc(C(=O)NC3CCN(Cc4ccccc4)CC3)cn2c1N(CC)CCOC", "activity change, negative = inhibition": "28.2%"}
{"compound": "CCc1nc2c(OCc3ccc(C(F)(F)F)cc3)cccn2c1N(C)C(=O)CC(C)C", "activity change, negative = inhibition": "-0.664%"}
{"compound": "CCCCSc1nc2ccccc2[nH]1", "activity change, negative = inhibition": "-6.23%"}
